Growth data for 15 molecules are collected here from PubChem BioAssay (NCI).

Compounds without any hit were thinned out: in the full panel of roughly 83,000, 20% have a hit.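 Growth was measured after 48 h exposure to one concentration of compound in 96-well plates. Values under 10 count as active.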 A number with no mark means an inactive call. The source made the active and inactive calls.

What all share (assay): NCI-60 one-dose screen, 48 h (100 = growth as untreated, 0 = no growth, -100 = all killed)
Experiment [1] concerns DU-145 prostate. To be noted: 10 µM unless noted.
Experiment [2] deals with K-562 leukemia. Particulars: 10 µM unless noted.
Experiment [3] deals with MALME-3M melanoma. Particulars: 10 µM unless noted.
For experiment [4], the system named is MDA-MB-231 breast. To be noted: 10 µM unless noted.
In experiment [5] the test system is SF-268 CNS. Particulars: 10 µM unless noted.
The subject of experiment [6] is SF-295 CNS. Particulars: 10 µM unless noted.
Experiment [7] deals with SF-539 CNS. Particulars: 10 µM unless noted.
The test system of experiment [8] is UACC-257 melanoma. Particulars: 10 µM.
Experiment [9] deals with M14 melanoma. To be noted: 10 µM unless noted.
Experiment [10] concerns RXF 393 renal. To be noted: 10 µM unless noted.

Consider `c1ccc(CCn2nnc3c(Nc4ccc(N5CCOCC5)cc4)ncnc32)cc1`, for which the growth is 105% in [1]; 27.1% in experiment [2]; 69.2% in [3]; 78.4% in experiment [4]; 107% in experiment [5]; 94.1% in experiment [6]. For the same molecule, the growth in experiment [7] was 82.2%; in experiment [8], 68.6%; in experiment [9], 44%.
As to `CC(Br)C(OC(=O)c1ccccc1Cl)c1cc2c(cc1Br)OCO2` (centres undefined), the growth in experiment [1] is 92.7%; in experiment [2], 94.6%; in [3] it was 92.9%; in [4], 94.3%; in [10] it was 77.8%; in experiment [5], 86.1%. In addition, the figures for the growth in experiment [6], in experiment [7] and in experiment [9] were 101%, 100% and 86.6%, respectively.
Consider `N#Cc1c(NC(=O)c2ccc([N+](=O)[O-])o2)[n+]([O-])c2cc(F)c(F)cc2[n+]1[O-]`, for which the growth in [1] is 126%; in experiment [2], 92.2%; in [3], 125%; in [4], 114%; in experiment [10], 1.39% (active); in [5], 120%. Besides, the growth in experiment [6] is 97%; in experiment [7] it was 137%; in [9] it was 112%.
`Cc1nc2scc(-c3ccccc3)n2c(=O)c1CCO`: the growth in [1] was 108%; in experiment [2], 98.4%; in experiment [3], 102%; in experiment [4], 97.3%; in [10], 106%; in [5] it was 97.5%. Moreover, the growth in [6] is 102%; in experiment [7], 100%; in experiment [9] it was 101%.
As for `O=C1NCC(c2cc3ccccc3[nH]c2=O)Nc2ccccc21` (centres undefined), the growth in experiment [1] was 111%; in experiment [2], 90.2%; in experiment [3] it was 96.8%; in experiment [4] it was 97.9%; in experiment [10], 90.7%; in experiment [5], 99.9%. Moreover, the growth was 106% in experiment [6], 96.5% in experiment [7] and 101% in [9].
In the case of `Cc1ccc2c(c1)ncn2-c1ncnc2c1CC(C)c1ccccc1N2C` (centres undefined), the growth was 11.8% in experiment [1]; 7.17% (active) in experiment [2]; 49.3% in [3]; 26.9% in experiment [4]; 72% in experiment [10]; 19.9% in [5]. Besides, the growth in experiment [6] was 13.3%; in [7] it was 4.79% (active); in experiment [9], 19.7%.
For the molecule `C=C1C(=O)O[C@H]2[C@H]1CC/C(COC(=O)NCc1cc(OC)c(OC)c(OC)c1)=C\CC[C@@]1(C)O[C@@H]21`, the growth was 43.3% in experiment [1]; 16.3% in experiment [2]; 101% in experiment [3]; 56.5% in experiment [4]; 60.4% in experiment [10]; 68.5% in experiment [5]. For the same molecule, the growth in [6] was 99.4%; in experiment [7], 65.1%; in experiment [9], 49.9%.
For the molecule `CC1=CNNc2c3ncnc-3ncn21`, the growth is 104% in experiment [1]; 101% in experiment [2]; 102% in experiment [3]; 103% in [4]; 103% in experiment [5]; 103% in experiment [6]. The growth is 101% in experiment [7] and 109% in experiment [8].
On to `CCN1C(=S)N(CC)C2Nn3c(s/c(=C4\C(=O)N(C)c5ccccc54)c3=O)=NC21` (centres undefined), for which the growth was 34.6% in experiment [1]; 12.8% in [2]; 51% in experiment [3]; 42.1% in experiment [4]; 53.5% in [5]; 47.4% in experiment [6]. In addition, the growth in experiment [7] is 6.07% (active).
Take `COc1cc(/C=C/C(=O)c2ccccc2O)ccc1OCCCOc1cc2c(cc1OC)C(=O)N1CCC[C@H]1C=N2`: the growth in experiment [1] was 2.53% (active); in experiment [2] it was 76.3%; in experiment [3] it was -73.1% (active); in [4], -20.6% (active); in experiment [10] it was -44.6% (active); in [5], 0.95% (active). The growth in [6] was -11% (active); in experiment [7], -1.54% (active); in experiment [9] it was -7.64% (active).
For the molecule `COc1ccc(-c2nnc(COc3ccc(NS(=O)(=O)c4ccc(OC)cc4)cc3F)o2)cc1`, the growth was 80.8% in experiment [1]; 55.8% in [2]; 78.6% in experiment [3]; 82.7% in [4]; 84.6% in experiment [5]; 67.8% in [6]. The growth in experiment [7] is 80.5%; in [8] it was 74.9%; in experiment [9], 78.2%.
Turning to `COc1cc(C2C=C(C)N=C3SC=CN32)cc(OC)c1OC` (centres undefined), the growth in experiment [1] was 112%; in experiment [2], 123%; in experiment [3] it was 104%; in experiment [4], 100%; in experiment [5] it was 104%; in [6], 108%. For the same molecule, the growth in experiment [7] is 116%; in [8], 102%.
For `COc1cccc2cc(-c3cc4ccccc4[nH]3)c(=NC(=O)c3ccc(Cl)cc3)oc12`, the growth is 85.5% in [1]; 39.7% in experiment [2]; 58.5% in experiment [3]; 54.3% in experiment [4]; 53.5% in [5]; 67.3% in experiment [6]. In [7], the growth was 58.2%.
On to `COc1ccc(C2CC(c3cccs3)=NN2c2ccc(S(=O)(=O)NC(=O)Nc3ccc(C)cc3)cc2)cc1` (centres undefined), for which the growth in experiment [1] is 102%; in [2], 114%; in experiment [3] it was 40.6%; in experiment [4] it was 117%; in experiment [5], 95.6%; in experiment [6], 100%. In addition, the growth in experiment [7] is 98.3%; in experiment [8], 40.9%; in [9], 58.4%.
As to `COc1cc(OC)cc(-c2n[nH]nc2-c2ccc3c(c2)OCO3)c1`, the growth was 25.1% in experiment [1]; 16.7% in experiment [2]; 67.7% in experiment [3]; 18.9% in experiment [4]; 52% in experiment [5]; 1.21% (active) in [6]. Further, the growth was -31% (active) in [7], 71.4% in [8] and 14.5% in experiment [9].
